From PubChem BioAssay (NCATS) come the findings set out here.

A number with no mark means an inactive call. Results filed as inconclusive are left out. The source made the active and inactive calls. The call rests on the fitted dose curve; in most records, active means well fitted curve in the direction sought with a large enough effect; inconclusive means small, poorly fitted or top-dose-only effect, or another doubt; inactive means no such curve, though single readings can be large; an effect the other way counts as inactive or inconclusive.

Assay [1] addresses Glutathione peroxidase 1 (Homo sapiens) (UniProt P07203). The assay is described as follows: Primary qHTS Assay for Inhibitors of Recombinant Selenoprotein Glutathione Peroxidase 1 (GPX1) (AID 1845191). Further: nearly all actives have a fitted effect of over 65% in size. On activity, negative = inhibition: on the % scale 0 is the no-effect control and ±100 the full control effect. An outline of the steps:
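NADPH consumption tracked by fluorescence at 340/450 nm between t=0 and t=15 min, room temperature. Final mix: 10 nM GPX1, 100 nM glutathione reductase, 1 mM GSH, 0.5 mM NADPH, 0.5 mM cumene hydroperoxide, 0.01% BSA; 30 min compound–enzyme preincubation.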

Assay [2] concerns the target Phospholipid hydroperoxide glutathione peroxidase GPX4 (Homo sapiens) (UniProt P36969). The assay is described as follows: Primary qHTS Assay for Inhibitors of Recombinant Selenoprotein Glutathione Peroxidase 4 (GPX4) (AID 1845192). Further: nearly all actives have a fitted effect of over 65% in size. On activity change, negative = inhibition: series mostly up to about 50 µM; on the % scale 0 is the no-effect control and ±100 the full control effect. An outline of the steps:
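NADPH consumption followed by fluorescence at 340/450 nm, t=0 and after 15 min at room temperature. Reaction started with cumene hydroperoxide (0.5 mM final) after 30 min compound–GPX4 preincubation; final 200 nM GPX4, 100 nM GR, 1 mM GSH, 0.5 mM NADPH.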

For assay [3], the target named is Luciferin 4-monooxygenase (Photinus pyralis) (UniProt P08659). Description: Primary firefly luciferase (FLuc) qHTS assay for identification of artifact compounds. (AID 1845220). Further: nearly all actives have a fitted effect of over 60% in size.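 On activity change, negative = inhibition: series mostly up to about 54 µM; plate controls were DMSO vehicle for no effect and no enzyme for full effect.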 An outline of the steps: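 Cell-free, 1536-well qHTS. Buffer pH 7.6 with 0.01% Tween-20 and 0.05% BSA; 10 uM D-luciferin, 10 uM ATP; 10 nM P. pyralis luciferase; luminescence after 5 min.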

A short description of assay [4]: Primary fluorescence-based thiol-reactive (MSTI) qHTS assay for identification of artifact compounds. (AID 1845221). Further: nearly all actives have a fitted effect of over 65% in size. Further: potency means the concentration at half of the fitted maximal effect.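 On activity change, negative = thiol reactive: series mostly up to about 54 µM; thiol-reactive compounds lower the probe fluorescence signal.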 An outline of the steps:
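MSTI probe at 4 uM final in 2% DMSO/PBS pH 7.4; compounds, 1 h at room temperature in dark. Fluorescence Ex/Em 525/598 nm, normalised to Acetyl-MSTI and MSTI, fitted to 4-parameter Hill.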
(Quantitative high-throughput screening tests each substance at several concentrations.)

The test system of assay [5] is Nanoluciferase (engineered Oplophorus gracilirostris luciferase). Description: Primary Nanoluciferase (NLuc) qHTS assay for identification of artifact compounds. (AID 1845222).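 Further: series mostly up to about 54 µM; 0% = DMSO and -100% = no enzyme.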 The gist of the method:
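Compounds are pinned into diluted (1:55) conditioned medium of NLuc-expressing S16 cells and held 15 min at room temperature protected from light. Nano-Glo substrate follows, and luminescence is read 5 min later.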

Assay [6] is described as follows: Primary redox qHTS assay for identification of artifact compounds. (AID 1845223).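 Further: 0% = DMSO and 100% = reference compound.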 The gist of the method: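 Redox-cycling detection via DTT (250 uM final) oxidation coupled to Amplex Red (25 uM)/HRP (250 mU/mL) in HBSS. 15 min preincubation plus 30 min after DTT, room temperature. Ex/Em 525/598 nm; 4-parameter Hill fit against DMSO and 10 uM DA3003.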

Sequence of Phospholipid hydroperoxide glutathione peroxidase GPX4 (Homo sapiens) (P36969 whole entry, looked up): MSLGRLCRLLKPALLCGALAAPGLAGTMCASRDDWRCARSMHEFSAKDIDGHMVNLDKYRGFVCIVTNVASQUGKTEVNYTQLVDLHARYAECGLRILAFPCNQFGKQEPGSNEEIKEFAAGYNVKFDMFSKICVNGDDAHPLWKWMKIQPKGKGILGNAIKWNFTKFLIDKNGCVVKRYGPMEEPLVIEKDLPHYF
Sequence of Glutathione peroxidase 1 (Homo sapiens) (P07203 whole entry, looked up): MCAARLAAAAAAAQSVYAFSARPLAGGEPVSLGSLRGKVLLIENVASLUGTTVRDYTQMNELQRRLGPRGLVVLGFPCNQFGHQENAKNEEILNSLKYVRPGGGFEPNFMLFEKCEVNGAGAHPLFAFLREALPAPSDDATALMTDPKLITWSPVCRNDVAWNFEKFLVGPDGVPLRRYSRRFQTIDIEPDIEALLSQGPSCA

With `C=C1CC[C@@H]2[C@](C)(CO)[C@H](O)CC[C@@]2(C)[C@@H]1CC(=O)C1=CCOC1=O`, the Potency entry in assay [1], in assay [2], in assay [3], in assay [4], in assay [5] and in assay [6] was “inactive” in each case.
On to `NCCOc1cc(C(=O)Nc2cc(OCCN)c3ccccc3n2)nc(C(=O)Nc2cc(OCCN)c3ccccc3n2)c1`, for which the Potency entry in assay [1], in assay [2], in assay [3] and in assay [5] was “inactive” in each case.
For the molecule `C/C(=C\Cc1c(O)c(Cl)c(C)c(C=O)c1O)CC/C=C(\C)[C@H]1CC(=O)C(C)(C)O1`, the Potency result in assay [1], in assay [2], in assay [3] and in assay [5] was “inactive” throughout.
In the case of `CC(C)c1cccc(C(C)C)c1NC(=O)Nc1ccc(Sc2ccc([N+](=O)[O-])cc2)cc1`, the Potency result in assay [1], in assay [2], in assay [3] and in assay [5] was “inactive” throughout.
As to `CCOc1ccc(-n2c(C(C)N(Cc3cccnc3)C(=O)Cc3ccc(F)c(C(F)(F)F)c3)nc3ncccc3c2=O)cc1` (configuration not stated), the Potency result in assay [1], in assay [2], in assay [3] and in assay [5] was “inactive” throughout.
Turning to `COc1c(F)cccc1C(=O)N1C[C@@H](C)CC[C@H]1CNc1ccc(Br)cn1`, the Potency result in assay [1], in assay [2], in assay [3], in assay [4] and in assay [6] was “inactive” throughout.
Turning to `CC1(C)CCCC2(C)C1C(OC(=O)/C=C/C=C/C=O)C=C1COC(=O)C12O` (configuration not stated), the Potency entry in assay [1], in assay [2], in assay [3], in assay [4] and in assay [6] was “inactive” in each case.
Consider `O=C(NCc1ccccc1-c1ccccc1C(=O)NCCc1ccccn1)OCc1ccccc1`, for which the Potency result in assay [1], in assay [2], in assay [3], in assay [4], in assay [5] and in assay [6] was “inactive” in each case.
`C=C1CC2OC(=O)C(COC)C2C(OC(=O)/C(C)=C\C)CC2(C)OC1=CC2=O` (configuration not stated): the Potency entry in assay [1], in assay [2], in assay [3], in assay [4], in assay [5] and in assay [6] was “inactive” in each case.
Turning to `C[C@@H]1C[C@H](C)CN(CCC(=O)Nc2ccc(Br)cc2)C1`, the Potency result in assay [1], in assay [2], in assay [3], in assay [4] and in assay [6] was “inactive” in each case.
Take `COCCN(C(=O)c1cc(OC)c(OC)c(OC)c1)c1nc(-c2ccccc2)cs1`: the Potency result in assay [1], in assay [2], in assay [3], in assay [4], in assay [5] and in assay [6] was “inactive” each time.
Regarding `CCCC(CCC)C(=O)Nc1ccn([C@@H]2O[C@H](CO)[C@@H](O)C2(F)F)c(=O)n1`, the Potency entry in assay [1], in assay [2], in assay [3], in assay [4], in assay [5] and in assay [6] was “inactive” each time.
As for `COc1ccc(S(=O)(=O)Nc2c(C)cc(C)cc2C)cc1`, the Potency entry in assay [1], in assay [2], in assay [3], in assay [4], in assay [5] and in assay [6] was “inactive” each time.
Take `CC[C@H](C(=O)Nc1ccccc1N1CCCC1)c1ccccc1`: the Potency result in assay [1], in assay [2], in assay [3] and in assay [5] was “inactive” throughout.
For the molecule `CC(=O)O[C@@H]1C2=C(O)C(=O)[C@](C)(OC(C)=O)C(=O)C2=CO[C@@]12O[C@@H](C)CC[C@H]2OC(C)=O`, the Potency entry in assay [1], in assay [2], in assay [3] and in assay [5] was “inactive” in each case.
For `COC(=O)c1cc2c(C(F)(F)F)cc(-c3ccccc3)cc2n1O`, the Potency result in assay [1], in assay [2], in assay [3], in assay [5] and in assay [6] was “inactive” throughout. Further, the Potency in assay [4] was 2670 nM (active).
For `COc1nc2ccc(Br)cc2cc1[C@@H](c1ccccc1)[C@@](O)(CCN(C)C)c1cccc2ccccc12`, the Potency result in assay [1], in assay [2], in assay [3], in assay [4] and in assay [6] was “inactive” each time.
On to `CCN(c1cc(-c2ccc(CN3CCOCC3)cc2)cc(C(=O)NCc2c(C)cc(C)[nH]c2=O)c1C)C1CCOCC1`, for which the Potency entry in assay [1], in assay [2], in assay [3], in assay [4] and in assay [6] was “inactive” in each case.
As for `CC(C)(C)c1ccc2c(c1)CC[C@H]2NC(=O)Nc1cccc2[nH]ncc12`, the Potency entry in assay [1], in assay [2], in assay [3], in assay [4], in assay [5] and in assay [6] was “inactive” in each case.
Take `CC(=O)O[C@@H]1C[C@@]2(C)C(CC[C@]3(C)C2CC=C2C4CC(C)(C)CC[C@]4(C(=O)O)CC[C@]23C)C(C)(C)[C@H]1O` (some centres not stated): the Potency result in assay [1], in assay [2], in assay [3], in assay [4], in assay [5] and in assay [6] was “inactive” each time.
For the molecule `CCC/C=C/C=C/C1CC(O)C2(O)C(=O)OCC12` (configuration not stated), the Potency entry in assay [1], in assay [2], in assay [3] and in assay [5] was “inactive” throughout.
On to `CC(=O)O[C@@H]1C[C@]2(C)[C@@]3(CCC4[C@@]5(C)CC[C@H](O[C@@H]6O[C@H](C(=O)O)[C@@H](O)[C@H](OC7OC(CO)C(O)C(O)[C@H]7O[C@@H]7O[C@@H](C)[C@H](O)[C@@H](O)[C@H]7O[C@@H]7OC[C@](O)(CO)[C@H]7O)[C@H]6OC6OC(CO)C(O)C(O)C6O)C(C)(C)C5CC[C@]42C)OC[C@@]12CCC(C)(C)CC23` (some centres not stated), for which the activity, negative = inhibition in assay [1] was -11.2% [at 9.52 µM]; in assay [5] it was 0.912% [at 11.6 µM]. The activity change, negative = inhibition in assay [2] was -2.16% [at 9.73 µM]; in assay [3], -3.18% [at 11.6 µM]. Also, in assay [4], the activity change, negative = thiol reactive was 238% [at 11.5 µM]. Besides, the redox activity (% of DA3003) in assay [6] is 8.79% [at 11.5 µM].
In the case of `CC(=O)OC1C(O)CC2(C)C(CCC3(C)C2CC=C2C4C5(CCC(CO[C@@H]6O[C@H](CO)[C@@H](O)[C@H](O)[C@H]6O)(OC5=O)C4(C)O)C(O)CC23C)C1(C)C` (some centres not stated), the Potency result in assay [1], in assay [2], in assay [3] and in assay [5] was “inactive” in each case.
